Inconclusive results are not listed. Active and inactive are the calls of the source. Rule for the calls: active = hit-call score of the fitted dose curve at least 0.9, where 1 is the maximum; inconclusive = response in the unintended direction; inactive = score below 0.9.

The nature of the assay: ACEA_ER_AUC_viability: ACEA Biosciences xCELLigence Real-Time Cell Analysis on Estrogen Receptor Agonism for Viability (AID 2283782).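 Note: continuous compound exposure with impedance area under curve over 80 h; hit means loss of impedance signal meaning reduced cell growth or viability.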 Summed up:
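T-47D; phenol red-free RPMI1640 + 10% CS-FBS; 8 conc., 1:4 serial, max 100 uM final, ≤0.5% DMSO; n = 2; continuous exposure; impedance monitored to 80 h post-dose; AUC vs DMSO.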
`COP(N)(=S)OC`: the AC50 (as a rule, the concentration at which the activity in the assay is half-maximal) was 32.4 µM (active).

As for `Cc1ccc2c(c1N)C(=O)c1ccccc1C2=O`, the call was inactive.

Turning to `CCN(CC)C1CCCCC1`, the outcome was inactive.

`C=CC(=O)OCC(CC)(COC(=O)C=C)COC(=O)C=C`: the AC50 was 10.1 µM (active).

Take `CC1=C(C(=O)Nc2ccccc2)S(=O)(=O)CCO1`: the AC50 is 28.6 µM (active).

In the case of `C=CC(=O)OCC(F)(F)C(F)F`, the call was inactive.

With `Oc1ccccc1Br`, the result was inactive.

On to `COP(=O)(O)OC`, for which the molecule was classed as inactive.

With `CC(C)Nc1ccc(Nc2ccccc2)cc1`, the AC50 is 18 µM (active).

Turning to `Cc1cc(C)c(C(=O)P(=O)(c2ccccc2)c2ccccc2)c(C)c1`, the AC50 was 73.1 µM (active).

With `COP(=O)(CCC(=O)NCO)OC`, the AC50 was 56.8 µM (active).

Turning to `CCOP(=S)(OCC)SCS(=O)(=O)CC`, the call was inactive.

In the case of `NNC(N)=S`, the outcome was inactive.

On to `CC(O)C#N` (stereo unspecified), for which the AC50 was 50 µM (active).

As to `CC(C)(C)OOC(C)(C)C`, the molecule was called inactive.

As to `CCOP(=S)(OCC)SCSc1ccc(Cl)cc1`, the AC50 was 27.9 µM (active).

Regarding `Cc1c([N+](=O)[O-])cc2c(c1[N+](=O)[O-])C(C)(C)CC2(C)C`, the AC50 was 82.3 µM (active).

As for `O=S(=O)(F)C(F)(F)C(F)(F)C(F)(F)C(F)(F)C(F)(F)C(F)(F)C(F)(F)C(F)(F)F`, the molecule was classed as inactive.

Regarding `O=C(O)C(F)(F)OC(F)(F)C(F)(F)OC(F)(F)C(=O)O`, the call was inactive.

`CC(Cl)CN(C)C` (stereo unspecified): the AC50 is 34.9 µM (active).

As for `N#Cc1ccc(O)cc1`, the result was inactive.

In the case of `ClC(Cl)=C(c1ccc(Cl)cc1)c1ccccc1Cl`, the call was inactive.

Turning to `N#C/C=C/c1ccccc1`, the AC50 is 50 µM (active).

As to `O=C(CBr)OCc1ccccc1`, the result was inactive.

Turning to `CCOP(=S)(OCC)SCn1nnc2ccccc2c1=O`, the result was inactive.

Take `C=C(C)C(=O)OCC1CO1` (stereo unspecified): the outcome was inactive.

For the molecule `OCC(F)(F)OC(F)(F)C(F)(F)OC(F)(F)C(F)(F)OC(F)(F)CO`, the AC50 is 137 µM (active).

Turning to `O=C(O)C(F)(F)OC(F)(F)C(F)(F)OC(F)(F)F`, the molecule was called inactive.

For `CC(O)C(F)(F)C(F)(F)F` (stereo unspecified), the molecule was called inactive.

Consider `C/C(=N\NC(=O)Nc1cc(F)cc(F)c1)c1ncccc1C(=O)O`, for which the molecule was called inactive.

As to `Cn1[nH]nnc1=S`, the molecule was called inactive.

Values taken from PubChem BioAssay (EPA / NIEHS).
